For 27 compounds, inhibition results are on record in PubChem BioAssay AID493027 (The Scripps Research Institute Molecular Screening Center, 2011).

Screen size: about 2,000 compounds; about 45 (2%) were called active. The sample holds actives, similar compounds and a random draw of the others, so the mix is not that of the screen. Values without a mark were called inactive.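 The calls were made as follows: active = inhibition above the screen-wide mean inhibition plus 3 SD (cut at about 44% in these data); inactive = the rest.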

Perilipin-1 (Homo sapiens) + 1-acylglycerol-3-phosphate O-acyltransferase ABHD5 (Homo sapiens), sequence (O60240 whole entry, looked up): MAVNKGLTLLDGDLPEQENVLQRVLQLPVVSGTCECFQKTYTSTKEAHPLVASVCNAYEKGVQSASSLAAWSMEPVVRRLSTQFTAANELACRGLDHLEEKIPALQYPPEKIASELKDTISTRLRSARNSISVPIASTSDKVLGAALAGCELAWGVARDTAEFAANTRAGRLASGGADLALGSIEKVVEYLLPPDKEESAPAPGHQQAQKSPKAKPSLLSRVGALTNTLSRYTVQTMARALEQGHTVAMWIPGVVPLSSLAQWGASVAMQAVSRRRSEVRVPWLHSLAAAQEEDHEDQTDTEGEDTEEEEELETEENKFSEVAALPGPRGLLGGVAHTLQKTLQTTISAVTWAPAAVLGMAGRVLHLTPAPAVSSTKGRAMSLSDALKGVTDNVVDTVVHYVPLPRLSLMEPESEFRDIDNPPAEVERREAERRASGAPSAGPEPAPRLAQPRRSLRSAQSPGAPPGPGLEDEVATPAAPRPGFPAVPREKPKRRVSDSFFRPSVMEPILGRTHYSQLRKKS
Perilipin-1 (Homo sapiens) + 1-acylglycerol-3-phosphate O-acyltransferase ABHD5 (Homo sapiens), sequence (Q8WTS1 whole entry, looked up): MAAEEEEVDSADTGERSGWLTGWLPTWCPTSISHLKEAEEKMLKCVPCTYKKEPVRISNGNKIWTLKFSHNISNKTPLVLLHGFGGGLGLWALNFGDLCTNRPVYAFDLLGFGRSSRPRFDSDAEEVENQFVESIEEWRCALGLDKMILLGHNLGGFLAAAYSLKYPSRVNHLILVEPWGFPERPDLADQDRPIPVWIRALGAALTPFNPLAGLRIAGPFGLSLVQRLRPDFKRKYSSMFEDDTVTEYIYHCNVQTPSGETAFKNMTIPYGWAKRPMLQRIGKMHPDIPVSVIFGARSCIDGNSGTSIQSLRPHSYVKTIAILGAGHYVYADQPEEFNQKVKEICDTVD

This experiment concerns the target Perilipin-1 (Homo sapiens) + 1-acylglycerol-3-phosphate O-acyltransferase ABHD5 (Homo sapiens) (UniProt O60240+Q8WTS1). Kind of experiment: blockers of ABHD5 binding to perilipin-1 – cell lysate, split luciferase complementation, luminescence, NIH validation set, pilot screen (AID 493027).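 Also: 0% = DMSO wells with the 100% control not disclosed.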 The following applies: split G. princeps luciferase complementation, 4 h; at 7.9 µM, stronger effect = higher value.
Regarding `O=C(NCc1ccccc1Cl)NC(=O)c1ccccc1`, the inhibition was -2.42%. Next, `COC(=O)C1=C(C)N(Cc2ccco2)C(=O)/C1=C\c1ccc([N+](=O)[O-])cc1`: 86% (active); `COc1ccc(C(=O)N2c3cc4c(cc3C(C)=CC2(C)C)OCO4)cc1`: -4.62%. With `COCCCN1C(=O)/C(=C\c2cccs2)C(C(=O)OC)=C1C`, the inhibition was 3.99%.

As to `CC(CN1c2ccccc2Sc2ccccc21)N(C)C` (configuration not stated), the inhibition was -9.88%.

In the case of `O=C(N1CCCCC1)C1(c2ccccc2)CCOCC1`, the inhibition is -5.12%.

As for `COc1cc2c3c(c1)C1(C(=O)N3C(C)(C)C=C2C)C(C#N)=C(N)Oc2cc(C)oc(=O)c21` (configuration not stated), the inhibition is -0.82%. Next, `COc1cc2c(cc1OC)-c1nnc(C)n1C(C)(C)C2`: -2.21%; `COc1cc(/C=C/C(=O)O)cc(S(=O)(=O)NCCCO)c1OC`: -7.07%.

In the case of `CC(=O)Nc1ccc(CN2CCN(C3CCCCC3)C(CCO)C2)cc1` (configuration not stated), the inhibition is -3.02%. Next, `COc1ccccc1C(CC(=O)Nc1ccccc1C)c1ccc(OC(C)C)cc1` (configuration not stated): 0.34%; `COc1cc(=O)n(C)c2ccccc12`: -0.74%; `S=C(NCc1ccccc1)NCc1cccc(CNC(=S)NCc2ccccc2)c1`: 4.65%. Next, `CC(=O)Oc1ccc(C(=O)O)cc1OC(C)=O`: 2.2%; `O=C(/C=C/c1ccccc1)c1ccccc1`: 61.4% (active). As to `CCCCc1oc2ccccc2c1C(=O)c1cc(I)c(OCCN(CC)CC)c(I)c1`, the inhibition is -6.98%. Next, `COc1cc2c3c(c1)C(C)CC(C)(C)N3C(=O)C2=O` (configuration not stated): 6.69%. For `Cn1c(=S)n(C)c2ccccc21`, the inhibition is -7.95%. For `CCOc1cc2c3c(c1)C(C)=CC(C)(C)N3C(=O)C2=O`, the inhibition is 43.5% (active). Regarding `CC1(C)CC(=O)c2cc(O)ccc2O1`, the inhibition is -2.35%. `N/C(=N\OC(=O)/C=C/c1ccccc1)c1ccc(Br)cc1`: the inhibition was -13%.

`CSCCC(NC(C)=O)C(=O)Oc1ccc2c3c(c(=O)oc2c1)CCCC3` (configuration not stated): the inhibition was 4.14%. In the case of `Oc1[nH]c2ccccc2c1C1=NCCCC1`, the inhibition is -6.01%.

For `COc1ccc(/C=C2\CC/C(=C\c3ccc(OC)c(OC)c3)C2=O)cc1OC`, the inhibition was 59.1% (active). For `CC1(C)CC(O)(CNCc2ccc3c(c2)OCO3)CCO1` (configuration not stated), the inhibition was -11.9%. For `COc1ccc(C(=O)Nc2nc3ccccc3c(=O)[nH]2)cc1`, the inhibition is -4.92%.

Turning to `CC(C)C1Cc2[nH]c(=O)c(C(=O)O)cc2CO1` (configuration not stated), the inhibition was -7.52%.
